GALK inhibitor = inhibitors of human galactokinase (GALK). P51570. Potency, µM (doses to about 57.5 µM), inactives show at the top dose activity, negative = inhibition, usual class: inhibitors. recombinant GALK, Kinase-Glo ATP luminescence, 1 h. 44,000 tested, under 10 active;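 further: plate controls were full GALK reaction for no effect and reaction lacking GALK for full effect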
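Compounds were pinned into ATP buffer, then GALK-galactose mix was added (final 5 nM enzyme, 35 uM ATP, 100 uM galactose, pH 8.0). After 1 h at room temperature, Kinase-Glo Plus was added and luminescence read.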
FH mod = Identification of activators of human fumarate hydratase by quantitative high-throughput screening; Fumarate hydratase, mitochondrial (Homo sapiens), P07954; FH coupled MDH/diaphorase resazurin fluorescence, 15 min; Potency, µM (series often up to 79.9 µM), for inactives: at the highest dose activity change, negative = inhibition, hits mostly inhibitors; 0.22% of 54,000 active; AID 1347055, 2019; further: potency means the concentration at half of the fitted maximal effect; on the % scale 0 is the no-effect control and ±100 the full control effect; the screen sought activators but most active calls are inhibition curves; nearly all actives have a fitted effect of over 45% in size
NTMT1 inhibitor = blocks human N-terminal methyltransferase 1 activity. NTMT1 MTase-Glo SAH luminescence, purified enzyme. 2.5% of 59,000 active. Q9BV86. Potency, µM (doses to about 114 µM), for the others: at the top dose activity change, negative = inhibition, usual class: inhibitors;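 further: potency means the concentration at half of the fitted maximal effect; plate controls were DMSO vehicle for no effect and no enzyme for full effect; nearly all actives have a fitted effect of over 65% in size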
Target sequence (Q9BV86 whole entry, looked up): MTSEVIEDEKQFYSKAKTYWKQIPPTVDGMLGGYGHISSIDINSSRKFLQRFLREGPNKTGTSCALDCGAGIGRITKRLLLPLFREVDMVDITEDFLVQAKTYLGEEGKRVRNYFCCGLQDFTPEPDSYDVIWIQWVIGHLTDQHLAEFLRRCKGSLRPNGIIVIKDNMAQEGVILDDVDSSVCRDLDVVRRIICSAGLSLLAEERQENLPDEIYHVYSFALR
GALC G270D act = enhancers of human galactocerebrosidase G270D mutant activity in cells; P54803; 145M-Twi-hGALC-G270D cells (Twitcher mouse brain line with human GALC G270D), HMU-beta-Gal fluorescence, 48 h; Potency, µM (highest dose often 57.5 µM), actives largely listed as activators; 0.1% of 45,000 active; AID 1159614; further: potency means the concentration at half of the fitted maximal effect; 0% is about no effect; nearly all actives have a fitted effect of over 65% in size
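Mutant human GALC (G270D), stably expressed in a Twitcher mouse brain cell line lacking endogenous GALC, is measured in live-treated cells via 6-hexadecanoylamino-4-methylumbelliferyl-β-galactoside hydrolysis (0.1 mM final, pH 5.2) with fluorescent detection.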
B2AR arrestin ag = beta-arrestin recruitment by human beta2-adrenergic receptor ligands | HTLA Tango cells, beta-arrestin recruitment, luciferase luminescence, 18 h | Potency, µM (top dose mostly 46.1 µM), usual class: activators | 44,000 tested, under 10 active;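 further: potency means the concentration at half of the fitted maximal effect; 0% = DMSO and full agonism = EC100 isoproterenol or metaproterenol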
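Luminescence read-out: arrestin recruitment to recombinant beta2-AR releases tTA, inducing luciferase. Cells exposed 18 hr at 37 degrees C to up to 46 microM compound; %Activity from corrected signal, concentration-response curves classified by r2, magnitude and efficacy.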
PTAP-TSG101 blk = blocks PTAP binding to human TSG101, validation | AID 1347069 | Potency, µM (highest dose often 115 µM), most hits filed as inhibitors | Fluorescence polarization, FITC-PTAP peptide/Tsg101, 20 min | Q99816 | 44,000 tested, under 10 active; further: potency means the concentration at half of the fitted maximal effect; 0% is about no effect
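qHTS FP binding, 20 min r.t.: 10 uM Tsg101 domain + 50 nM FITC-PTAP peptide, pH 7.5 HEPES buffer with TCEP and EDTA.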
Sfp qHTS opt = inhibits purified B. subtilis Sfp PPTase | shares compounds with NTMT1 inhibitor | purified Sfp PPTase enzyme activity, qHTS | AID 540350 | 78% of 230 active | Potency, µM (titrated, usually from 114 µM), for inactives: at the top dose activity change, negative = inhibition, actives largely listed as inhibitors
HM489 growth = reduces growth of B. subtilis HM489 strain; Potency, µM (titrated, usually from 114 µM), inactives show at the highest dose activity change, negative = inhibition, actives largely listed as inhibitors; AID 540353; B. subtilis HM489 (acpS-) growth, BacTiter-Glo, 5 h; 50% of 220 active; shares compounds with NTMT1 inhibitor
Sfp PPTase gel = inhibits B. subtilis Sfp PPTase in gel assay | 54% of 220 active | shares compounds with NTMT1 inhibitor | Potency, µM (doses to about 250 µM), for inactives: at the top dose activity change, negative = inhibition, most hits filed as inhibitors | purified Sfp PPTase, gel-based product detection
Sfp SAR2 = inhibitors of Bacillus subtilis Sfp PPTase, SAR round 2 | 87% of 230 active | AID 602370 | shares compounds with NTMT1 inhibitor | purified Sfp enzyme, PPTase activity, qHTS | Potency, µM (series often up to 57.1 µM), for the others: at the highest dose activity change, negative = inhibition, usual class: inhibitors
HSD17B4 counter = counter-screen for HPGD inhibitors: human HSD17B4 inhibition. shares compounds with NTMT1 inhibitor. purified HSD17B4, estradiol/NAD+, NADH fluorescence. Potency, µM (top dose mostly 57.1 µM), without a hit: top-dose activity change, negative = inhibition, usual class: inhibitors. 10% of 230 active. AID 743187
ALDH1A1 inh = inhibits human ALDH1A1, off-target for HPGD inhibitors; AID 743195; Potency, µM (highest dose often 57.1 µM), without a hit: at the top dose activity change, negative = inhibition, most hits filed as inhibitors; recombinant ALDH1A1, NADH fluorescence, propionaldehyde/NAD+; shares compounds with NTMT1 inhibitor; 93% of 230 active
NNMT counter = counter-screen for NTMT1 inhibitors: human NNMT inhibition; shares compounds with NTMT1 inhibitor; NNMT MTase-Glo luminescence, SAH detection; Potency, µM (doses to about 57.1 µM), inactives show top-dose activity, negative = inhibition, actives largely listed as inhibitors; 10% of 120 active; AID 1645878
Target sequence (P40261 whole entry, looked up): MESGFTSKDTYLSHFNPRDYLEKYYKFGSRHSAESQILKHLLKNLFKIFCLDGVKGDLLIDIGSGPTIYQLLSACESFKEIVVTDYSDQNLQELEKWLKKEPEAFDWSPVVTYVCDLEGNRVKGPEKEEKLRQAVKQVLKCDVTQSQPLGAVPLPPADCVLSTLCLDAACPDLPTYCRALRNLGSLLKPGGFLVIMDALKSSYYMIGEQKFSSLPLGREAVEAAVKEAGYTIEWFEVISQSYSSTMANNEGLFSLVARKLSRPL
* hit, by the source's call; i = inactive; ? = inconclusive; / = no result shown; [ ] = remark or other dose. Many of the other results were omitted from the sample, so hits are more common in it than they were. The call rests on the fitted dose curve; in most records, active means well fitted curve in the direction sought with a large enough effect; inconclusive means small, poorly fitted or top-dose-only effect, or another doubt; inactive means no such curve, though single readings can be large; an effect the other way counts as inactive or inconclusive.

SMILES | GALK inhibitor | FH mod | NTMT1 inhibitor | GALC G270D act | B2AR arrestin ag | PTAP-TSG101 blk | Sfp qHTS opt | HM489 growth | Sfp PPTase gel | Sfp SAR2 | HSD17B4 counter | ALDH1A1 inh | others
CC1(C)CC[C@]2(C(=O)O[C@@H]3O[C@H](CO)[C@@H](O)[C@H](O)[C@H]3O)CC[C@]3(C)C(=CCC4[C@@]5(C)C[C@@H](O)[C@H](O)[C@](C)(C(=O)O)C5CC[C@]43C)C2C1O (stereo partly specified) | / | ? | 15%[12.6 µM] | / | / | / | / | / | / | / | / | /
COc1c(C)c(OCC(O)C(C)(C)O)cc2c1COC2=O (stereo unspecified) | / | 9% | -10%[57.5 µM] | / | / | / | / | / | / | / | / | /
Cc1cc(C)nc(NC(=S)N2CCN(c3ccc4c(c3)OCO4)CC2)c1 | / | / | 28µM* | / | / | / | 9.4µM* | 6% | 0.63µM* | 14µM* | ? | 4.3µM*
CNC(=O)c1ccc2cc([C@@]3(O)CCn4cncc43)ccc2c1 | / | 4% | 5%[57.5 µM] | / | / | / | / | / | / | / | / | /
O=C(Cc1ccc(Cl)c(Cl)c1)Nc1ccc([S+](=O)([O-])Nc2ccc3[nH]ccc3c2)cc1 | / | / | 7% | / | / | / | / | / | / | / | / | /
Cc1cc(C)nc(NC(=S)N2CCN(c3ncccc3Cl)CC2)c1 | / | / | ? | / | / | / | 3.7µM* | -17% | ? | 2µM* | -17% | 19µM*
Cc1cc(C)nc(NC(=S)N2CCN(c3cnc4nccn4c3)CC2)c1 | / | / | ? | / | / | / | 19µM* | ? | -54% | 18µM* | ? | -154%
CCN1CCN(Cc2ccc(Nc3ncc(F)c(-c4cc(F)c5nc(C)n(C(C)C)c5c4)n3)nc2)CC1 | / | -2% | 10µM* | / | / | / | / | / | / | / | / | / | NNMT counter=?
Clc1ccccc1-c1ccc2ncnc(NCc3cccs3)c2c1 | / | / | 5% | / | / | / | / | / | / | / | / | /
Cc1ccc(-n2nc(C(=O)N3CCN(c4cccc(C(F)(F)F)c4)CC3)c(=O)n(C)c2=O)cc1 | -2% | -28% | ? | i | i | i | / | / | / | / | / | /
Nc1ccc(C(=O)O)c(O)c1 | / | -7%[53.3 µM] | 36%[57.5 µM] | i | / | / | / | / | / | / | / | /
CSc1ccc(C(=O)/C=C/c2cc(C)c(OC(C)(C)C(=O)O)c(C)c2)cc1 | / | / | 7%[228 µM] | / | / | / | / | / | / | / | / | /
COc1ccccc1Nc1nc(-c2ccccc2F)nc2ccccc12 | 0% | -7% | 2% | i | i | i | / | / | / | / | / | /
CCOC(=O)c1ccccc1NC(=O)c1c(C)oc2ncnc(N3CCOCC3)c12 | 2% | 5% | ? | i | i | i | / | / | / | / | / | /
FC(F)(F)c1cccc(N2CCN(C(=S)Nc3cnccn3)CC2)c1 | / | / | / | / | / | / | ? | -53% | 158µM* | ? | 30µM* | 24µM*
CCN1CCC(n2cc(CNc3cc(Cl)c4ncc(C#N)c(Nc5ccc(F)c(Cl)c5)c4c3)nn2)CC1 | / | -9% | 2.5µM* | / | / | / | / | / | / | / | / | / | NNMT counter=?
Cc1cc(C)nc(NC(=S)N2CCN(c3ccc4occc4c3)CC2)c1 | / | / | ? | / | / | / | 3.7µM* | ? | 4µM* | 4.6µM* | ? | 17µM*
Cc1cc(C)nc(NC(=S)N2CCN(c3ncnc4sccc34)CC2)c1 | / | / | -21%[57.5 µM] | / | / | / | 5.9µM* | ? | 40µM* | 1.8µM* | -24% | 9.6µM*
Cc1cnc(Nc2ccc(F)cc2Cl)nc1-c1c[nH]c(C(=O)NC(CO)c2cccc(Cl)c2)c1 (stereo unspecified) | / | -15% | -6%[57.5 µM] | / | / | / | / | / | / | / | / | / | NNMT counter=-17%
CC1(C)CC[C@]2(C(=O)O[C@@H]3O[C@H](CO)[C@@H](O)[C@H](O)[C@H]3O)CC[C@]3(C)C(=CCC4[C@@]5(C)C[C@@H](O)[C@H](O)C(CO)(CO)C5CC[C@]43C)C2[C@@H]1O (stereo partly specified) | / | 6%[20.6 µM] | 14%[12.6 µM] | / | / | / | / | / | / | / | / | /
Cc1cc(C)nc(NC(=S)N2CCN(c3ccc4cn(C)nc4c3)CC2)c1 | / | / | ? | / | / | / | 13µM* | 12% | -68% | 11µM* | ? | 22µM*
Cc1ccnc(NC(=S)N2CCNCC2)c1 | / | / | ? | / | / | / | 4% | ? | -52% | 14µM* | 10% | 27µM*
CCn1c(=O)c(-c2ccn[nH]2)cc2c(C)nc(N)nc21 | / | -5% | -5%[57.5 µM] | / | / | / | / | / | / | / | / | / | NNMT counter=-14%
Nc1ncnc2c1ncn2[C@H]1O[C@@H](C(=O)N2CCN(CC(=O)Nc3cccc4c3CNC4=O)CC2)[C@H](O)[C@@H]1O | / | -1% | -1%[57.5 µM] | / | / | / | / | / | / | / | / | /
COc1ccc2cc3cc(C(=O)N4CCN(c5cccc(C(F)(F)F)c5)CC4)sc3nc2c1 | 1% | 5% | 6% | i | i | i | / | / | / | / | / | /
Cc1ccc(C)c(NC(=O)CN(CCc2ccccc2)S(=O)(=O)c2ccccc2)c1 | 1% | ? | 6% | i | i | i | / | / | / | / | / | /
C[C@@H]1O[C@@H](O[C@@H]2[C@@H](O)[C@H](O[C@H]3CC[C@@]4(C)C(CC[C@]5(C)C4CC=C4[C@@H]6CC(C)(C)CC[C@]6(C(=O)O[C@@H]6O[C@H](CO)[C@@H](O)[C@H](O)[C@H]6O)CC[C@]45C)C3(C)C)O[C@H](C(=O)O)[C@H]2O)[C@H](O)[C@H](O)[C@H]1O (stereo partly specified) | / | -1%[20.6 µM] | 2%[12.6 µM] | / | / | / | / | / | / | / | / | /

High-throughput results: PubChem BioAssay, National Center for Advancing Translational Sciences (NCATS)
